# About 79,000 compounds went through this panel and 15% of them were active in at least one assay; those are over-represented in the sample as a whole. Values without a mark were called inactive. Calls of active or inactive are those of the source. No stated cut-off is given here; in the data, active means growth inhibition above about 70%; inactive means the rest.
# What was measured:
# [1] = NCI Yeast Anticancer Drug Screen. Data for the rad52 strain (AID 147);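 further: 0% = growth of vehicle-treated control cultures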; details: S. cerevisiae rad52 mutant growth inhibition, active compounds read high
# Outline: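 Screen used a yeast mutant impaired in DNA repair. After compound exposure, growth was measured. Values reflect inhibition compared with vehicle-treated cells.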
# [2] = NCI Yeast Anticancer Drug Screen. Data for the wt1 strain (AID 149);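 further: 0% = growth of vehicle-treated wt1 cultures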; details: S. cerevisiae wt1 strain (SPY 50644) growth inhibition, active compounds read high
# Outline: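 Measured: growth of wt1 yeast under compound versus vehicle treatment, reported as inhibition.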
# [3] = NCI Yeast Anticancer Drug Screen. Data for the rad50EPP+ strain (AID 151);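 further: 0% = growth of vehicle-treated control cultures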; details: S. cerevisiae rad50 mutant strain, active compounds read high
# Outline: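 Exposing the rad50EPP+ strain to each compound, growth was compared with vehicle-only cultures to give inhibition.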
# [4] = NCI Yeast Anticancer Drug Screen. Data for the mgt1 strain (AID 153); details: S. cerevisiae mgt1 mutant growth inhibition, active compounds read high
# Outline: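 Genetically defined yeast (mgt1) treated with compound; inhibition of growth expressed against vehicle-treated controls.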
# [5] = NCI Yeast Anticancer Drug Screen. Data for the rad50 strain (AID 155);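 further: 0% = growth of vehicle-only cultures of the same strain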; details: S. cerevisiae rad50 strain growth inhibition, active compounds read high
# Outline: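 Growth of the mutant yeast was measured after compound exposure and referenced to vehicle-treated cultures.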
# [6] = NCI Yeast Anticancer Drug Screen. Data for the mec2-1 strain (AID 157); details: S. cerevisiae mec2-1 strain, active compounds read high
# Outline: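 Readout is yeast growth inhibition, normalised to vehicle-treated controls, in the mec2-1 strain exposed to compound.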
# [7] = NCI Yeast Anticancer Drug Screen. Data for the rad14 strain (AID 159);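 further: 0% = growth of vehicle-treated control cultures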; details: S. cerevisiae rad14 strain growth inhibition, active compounds read high
# Outline: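 Here, inhibition of yeast growth was measured after compound exposure, using a strain with a genetic defect in DNA damage repair and vehicle-treated cultures as the reference.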
# [8] = NCI Yeast Anticancer Drug Screen. Data for the sgs1 mgt1 strain (AID 161);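 further: 0% = growth of cultures given vehicle only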; details: S. cerevisiae sgs1 mgt1 strain, active compounds read high
# Outline: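 Percent growth inhibition was derived by comparing compound-exposed mutant yeast with vehicle-exposed cultures. The strain carries alterations in DNA damage repair.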
# [9] = NCI Yeast Anticancer Drug Screen. Data for the CLN2oe strain (AID 163);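 further: 0% = growth of vehicle-only control cultures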; details: S. cerevisiae CLN2oe strain, active compounds read high
# Outline: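 Values reflect how much compound exposure reduced yeast growth, referenced to vehicle-exposed cells. Assay organism is a strain with a defined genetic change affecting cell-cycle control.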
# [10] = NCI Yeast Anticancer Drug Screen. Data for the cln2 rad14 strain (AID 165);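 further: 0% = growth equal to vehicle treated cultures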; details: S. cerevisiae cln2 rad14 strain, active compounds read high
# Outline: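 Relative to vehicle controls, growth inhibition of compound-treated cln2 rad14 yeast was recorded.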
# [11] = NCI Yeast Anticancer Drug Screen. Data for the bub3 strain (AID 167); details: S. cerevisiae bub3 mutant strain, active compounds read high
# Outline: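 Whole-cell yeast assay. The mutant strain was incubated with compounds, and growth inhibition was determined by comparison with vehicle-treated cells.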
# [12] = NCI Yeast Anticancer Drug Screen. Data for the wt2 strain (AID 169);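 further: 0% = growth of vehicle-treated yeast cultures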; details: S. cerevisiae wt2 strain growth inhibition, active compounds read high
# Outline: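 Values express reduction in yeast growth under compound treatment, referenced to vehicle-treated cells.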
# [13] = NCI Yeast Anticancer Drug Screen. Data for the mlh1 strain (AID 171);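 further: 0% = growth of vehicle-treated control cultures of the same strain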; details: S. cerevisiae mlh1 strain growth inhibition, active compounds read high
# Outline: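 Steps: expose the defined-mutant yeast strain to compound; expose a parallel culture to vehicle; measure growth; express compound effect as inhibition relative to the vehicle culture.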
# [14] = NCI Yeast Anticancer Drug Screen. Data for the sgs1 strain (AID 173);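 further: 0% = growth of vehicle-only control cultures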; details: S. cerevisiae sgs1 mutant, active compounds read high
# Outline: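 Treat defined-mutant yeast with compound; measure growth; calculate inhibition relative to vehicle-treated cells.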
# [15] = NCI Yeast Anticancer Drug Screen. Data for the mlh1 rad18 strain (AID 175); details: S. cerevisiae mlh1 rad18 strain growth inhibition, active compounds read high
# Outline: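 Test agents were incubated with a yeast strain of defined genotype (DNA damage repair defect). Inhibition of growth was derived by comparison with vehicle-exposed cultures.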
# [16] = NCI Yeast Anticancer Drug Screen. Data for the rad18 strain (AID 177); details: S. cerevisiae rad18 mutant growth inhibition, active compounds read high
# Outline: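 A genetically defined yeast mutant impaired in DNA damage repair was treated with test compounds, then its growth was measured against cultures receiving vehicle alone.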
# [17] = at 5.0 µM (retest, dose inferred, filed as 0.5)
# [18] = at 50.0 µM (retest, dose inferred, filed as 5.0)
compound,measurement,setting,value
C=CC(C)(C)N1C(=O)C(C(C)=O)=C(O)C1Cc1c[nH]c2ccccc12 (stereo not drawn),growth inhibition,[1]; at 1.2 µM,-1%
same,growth inhibition,[1]; at 3.7 µM,-4%
same,growth inhibition,[1]; at 11.0 µM,-2%
same,growth inhibition,[1]; at 33.0 µM,19%
same,growth inhibition,[1]; at 100.0 µM,87% (active)
same,growth inhibition,[2]; at 1.2 µM,1%
same,growth inhibition,[2]; at 3.7 µM,5%
same,growth inhibition,[2]; at 11.0 µM,3%
same,growth inhibition,[2]; at 33.0 µM,20%
same,growth inhibition,[2]; at 100.0 µM,71% (active)
same,growth inhibition,[3]; at 1.2 µM,-1%
same,growth inhibition,[3]; at 3.7 µM,1%
same,growth inhibition,[3]; at 11.0 µM,-4%
same,growth inhibition,[3]; at 33.0 µM,-9%
same,growth inhibition,[3]; at 100.0 µM,-15%
same,growth inhibition,[4]; at 1.2 µM,-2%
same,growth inhibition,[4]; at 3.7 µM,-4%
same,growth inhibition,[4]; at 11.0 µM,-1%
same,growth inhibition,[4]; at 33.0 µM,16%
same,growth inhibition,[4]; at 100.0 µM,95% (active)
same,growth inhibition,[5]; at 1.2 µM,-2%
same,growth inhibition,[5]; at 3.7 µM,-2%
same,growth inhibition,[5]; [17],0%
same,growth inhibition,[5]; at 11.0 µM,-2%
same,growth inhibition,[5]; at 33.0 µM,10%
same,growth inhibition,[5]; [18],48%
same,growth inhibition,[5]; at 50.0 µM,28.6%
same,growth inhibition,[5]; at 100.0 µM,78% (active)
same,growth inhibition,[6]; at 1.2 µM,0%
same,growth inhibition,[6]; at 3.7 µM,1%
same,growth inhibition,[6]; [17],-18%
same,growth inhibition,[6]; at 11.0 µM,7%
same,growth inhibition,[6]; at 33.0 µM,21%
same,growth inhibition,[6]; [18],-8%
same,growth inhibition,[6]; at 50.0 µM,58.7%
same,growth inhibition,[6]; at 100.0 µM,88% (active)
same,growth inhibition,[7]; at 1.2 µM,-3%
same,growth inhibition,[7]; at 3.7 µM,-3%
same,growth inhibition,[7]; at 11.0 µM,-1%
same,growth inhibition,[7]; at 33.0 µM,21%
same,growth inhibition,[7]; at 100.0 µM,95% (active)
same,growth inhibition,[8]; [17],18%
same,growth inhibition,[8]; [18],73% (active)
same,growth inhibition,[8]; at 50.0 µM,52.8%
same,growth inhibition,[9]; at 1.2 µM,-5%
same,growth inhibition,[9]; at 3.7 µM,-12%
same,growth inhibition,[9]; at 11.0 µM,-9%
same,growth inhibition,[9]; at 33.0 µM,16%
same,growth inhibition,[9]; at 100.0 µM,83% (active)
same,growth inhibition,[10]; [17],-4%
same,growth inhibition,[10]; [18],21%
same,growth inhibition,[10]; at 50.0 µM,32.8%
same,growth inhibition,[11]; at 1.2 µM,-3%
same,growth inhibition,[11]; at 3.7 µM,-2%
same,growth inhibition,[11]; [17],-11%
same,growth inhibition,[11]; at 11.0 µM,0%
same,growth inhibition,[11]; at 33.0 µM,15%
same,growth inhibition,[11]; [18],55%
same,growth inhibition,[11]; at 50.0 µM,46.8%
same,growth inhibition,[11]; at 100.0 µM,84% (active)
same,growth inhibition,[12]; at 1.2 µM,-1%
same,growth inhibition,[12]; at 3.7 µM,-1%
same,growth inhibition,[12]; at 11.0 µM,-1%
same,growth inhibition,[12]; at 33.0 µM,16%
same,growth inhibition,[12]; at 100.0 µM,92% (active)
same,growth inhibition,[13]; at 1.2 µM,-6%
same,growth inhibition,[13]; at 3.7 µM,0%
same,growth inhibition,[13]; at 11.0 µM,0%
same,growth inhibition,[13]; at 33.0 µM,14%
same,growth inhibition,[13]; at 100.0 µM,66%
same,growth inhibition,[14]; at 1.2 µM,0%
same,growth inhibition,[14]; at 3.7 µM,0%
same,growth inhibition,[14]; at 11.0 µM,2%
same,growth inhibition,[14]; at 33.0 µM,17%
same,growth inhibition,[14]; at 100.0 µM,90% (active)
same,growth inhibition,[15]; [17],55%
same,growth inhibition,[15]; [18],86% (active)
same,growth inhibition,[15]; at 50.0 µM,68.5%
same,growth inhibition,[16]; at 1.2 µM,0%
same,growth inhibition,[16]; at 3.7 µM,-3%
same,growth inhibition,[16]; at 11.0 µM,-1%
same,growth inhibition,[16]; at 33.0 µM,9%
same,growth inhibition,[16]; at 100.0 µM,66%
OC1(C#CI)CCCCC1,growth inhibition,[1]; at 1.2 µM,1%
same,growth inhibition,[1]; at 3.7 µM,43%
same,growth inhibition,[1]; at 11.0 µM,96% (active)
same,growth inhibition,[1]; at 33.0 µM,98% (active)
same,growth inhibition,[1]; at 100.0 µM,99% (active)
same,growth inhibition,[2]; at 1.2 µM,-4%
same,growth inhibition,[2]; at 3.7 µM,38%
same,growth inhibition,[2]; at 11.0 µM,96% (active)
same,growth inhibition,[2]; at 33.0 µM,99% (active)
same,growth inhibition,[2]; at 100.0 µM,99% (active)
same,growth inhibition,[3]; at 1.2 µM,-16%
same,growth inhibition,[3]; at 3.7 µM,40%
same,growth inhibition,[3]; at 11.0 µM,96% (active)
same,growth inhibition,[3]; at 33.0 µM,99% (active)
same,growth inhibition,[3]; at 100.0 µM,99% (active)
same,growth inhibition,[4]; at 1.2 µM,-7%
same,growth inhibition,[4]; at 3.7 µM,-3%
same,growth inhibition,[4]; at 11.0 µM,88% (active)
same,growth inhibition,[4]; at 33.0 µM,99% (active)
same,growth inhibition,[4]; at 100.0 µM,99% (active)
same,growth inhibition,[5]; at 1.2 µM,-6%
same,growth inhibition,[5]; at 3.7 µM,58%
same,growth inhibition,[5]; [17],67%
same,growth inhibition,[5]; at 11.0 µM,98% (active)
same,growth inhibition,[5]; at 33.0 µM,99% (active)
same,growth inhibition,[5]; [18],97% (active)
same,growth inhibition,[5]; at 50.0 µM,99.7% (active)
same,growth inhibition,[5]; at 100.0 µM,99% (active)
same,growth inhibition,[6]; at 1.2 µM,-4%
same,growth inhibition,[6]; at 3.7 µM,6%
same,growth inhibition,[6]; [17],-18%
same,growth inhibition,[6]; at 11.0 µM,89% (active)
same,growth inhibition,[6]; at 33.0 µM,99% (active)
same,growth inhibition,[6]; [18],98% (active)
same,growth inhibition,[6]; at 50.0 µM,99.5% (active)
same,growth inhibition,[6]; at 100.0 µM,100% (active)
same,growth inhibition,[7]; at 1.2 µM,-2%
same,growth inhibition,[7]; at 3.7 µM,32%
same,growth inhibition,[7]; at 11.0 µM,98% (active)
same,growth inhibition,[7]; at 33.0 µM,99% (active)
same,growth inhibition,[7]; at 100.0 µM,100% (active)
same,growth inhibition,[8]; [17],-20%
same,growth inhibition,[8]; [18],97% (active)
same,growth inhibition,[8]; at 50.0 µM,98.6% (active)
same,growth inhibition,[9]; at 1.2 µM,-11%
same,growth inhibition,[9]; at 3.7 µM,-5%
same,growth inhibition,[9]; at 11.0 µM,82% (active)
same,growth inhibition,[9]; at 33.0 µM,99% (active)
same,growth inhibition,[9]; at 100.0 µM,99% (active)
same,growth inhibition,[10]; [17],-28%
same,growth inhibition,[10]; [18],98% (active)
same,growth inhibition,[10]; at 50.0 µM,99.2% (active)
same,growth inhibition,[11]; at 1.2 µM,-19%
same,growth inhibition,[11]; at 3.7 µM,12%
same,growth inhibition,[11]; [17],-35%
same,growth inhibition,[11]; at 11.0 µM,97% (active)
same,growth inhibition,[11]; at 33.0 µM,99% (active)
same,growth inhibition,[11]; [18],97% (active)
same,growth inhibition,[11]; at 50.0 µM,99.3% (active)
same,growth inhibition,[11]; at 100.0 µM,99% (active)
